High-throughput results (PubChem BioAssay)
A selection: hits, their analogues and other compounds. The true share with any hit is near 21%.
MRP-1 activ: MRP-1 activation; AID 799; hit rate 0.61% among 140,000; H69AR cells + doxorubicin, viability rescue, CellTiter-Glo; viability increase, % at 10 µM;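 active means viability gain under doxorubicin at or above a set limit, the compound median plus 3 SD, cut at about 4.7% in these data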;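 further: MRP-1 overexpressing cells given doxorubicin 25 µM after compound pretreatment; 18-22 h compound pretreatment then 72 h with doxorubicin before readout; 0% = doxorubicin-only wells and 100% = vehicle-treated cells without doxorubicin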
CYP2C9 activ: increases human cytochrome P450 2C9 activity | activation factor at 5 µM | hit rate 1.4% among 96,000 | AID 1024 | recombinant CYP2C9, luciferin-H conversion, luminescence; active compounds read high; factor 1 = untreated enzyme, 0 = blocked;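 active means activation factor of 2 or more for CYP2C9 at a 5 µM dose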;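 further: 0 = sulfaphenazole-blocked wells and 1 = vehicle-only wells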
Target sequence (P11712 whole entry, looked up): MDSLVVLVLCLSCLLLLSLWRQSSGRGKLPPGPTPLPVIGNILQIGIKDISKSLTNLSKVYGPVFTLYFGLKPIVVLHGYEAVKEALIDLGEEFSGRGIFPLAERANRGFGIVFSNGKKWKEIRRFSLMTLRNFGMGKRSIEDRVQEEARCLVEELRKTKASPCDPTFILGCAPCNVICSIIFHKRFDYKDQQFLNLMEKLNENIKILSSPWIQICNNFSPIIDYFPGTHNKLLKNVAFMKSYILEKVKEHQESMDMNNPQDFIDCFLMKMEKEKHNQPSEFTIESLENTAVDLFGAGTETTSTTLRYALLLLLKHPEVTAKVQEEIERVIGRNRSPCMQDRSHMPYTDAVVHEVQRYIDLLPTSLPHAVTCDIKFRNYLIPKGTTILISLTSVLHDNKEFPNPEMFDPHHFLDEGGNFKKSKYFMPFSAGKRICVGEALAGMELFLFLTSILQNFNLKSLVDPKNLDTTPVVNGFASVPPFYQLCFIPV
CYP2C9 inh: blocks human cytochrome P450 2C9 | inhibition, % at 5 µM | CYP2C9 Supersomes, luciferin-H conversion, luminescence | AID 777 | P11712 | hit rate 20% among 96,000;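 active means blocking of liver enzyme CYP2C9 beyond about 50% at 5 µM, limit read from the data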
MRP reversal: MRP-mediated drug resistance reversal | H69AR cells + 2 uM doxorubicin, CellTiter-Glo, 72 h | differential viability (reversal), % at 10 µM | hit rate 0.04% among 85,000;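 active means viability drop by adding the cancer drug above about 55%, with treated viability meeting a 40% cutoff, limit read from the data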;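 further: viability without doxorubicin minus viability with 2 µM doxorubicin for each compound; larger differential means the compound sensitizes cells more to doxorubicin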
CYP2C19 activ: increases human CYP2C19 enzyme activity. P33261. recombinant CYP2C19, luciferin-H EGE luminescence; active compounds read high; 0 = fully inhibited enzyme, 1 = untreated enzyme. activation factor at 5 µM. 96,000 tested, under 10 active;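 active means activation factor of at least 2 at 5 µM in the primary screen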;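 further: 0 = wells with 2.5 mM tranylcypromine and 1 = vehicle-only wells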
CYP2C19 inhib: blocks human cytochrome P450 2C19. CYP2C19 Supersomes, luciferin-H EGE luminescence, 30 min. P33261. AID 778. inhibition, % at 5 µM. hit rate 21% among 96,000;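 active means CYP2C19 inhibition above a set limit at 5 µM in the primary screen, cut at about 50% in these data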;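 further: plate controls were negative control wells for no effect and 2.5 mM tranylcypromine positive control for full effect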
An asterisk follows results filed as active; . = no result shown.

SMILES | MRP-1 activ | CYP2C9 activ | CYP2C9 inh | MRP reversal | CYP2C19 activ | CYP2C19 inhib
COCCNC(=O)c1c(CSc2ccc(F)cc2)noc1C(=O)NCc1ccccc1 | -2 | 0.9 | 6 | . | 0.9 | 13
CCn1c(N)c(C(=O)NCC2CCCO2)sc1=S (stereo unspecified) | -1 | 0.9 | 8 | . | 0.9 | 10
Clc1ccc2[nH]cc(-c3nnnn3-c3ccc4ccccc4c3)c2c1 | -1 | 1.2 | -16 | . | 1.1 | -5
CCCCNC(=O)C(=O)N/N=C/c1ccc(OCC(=O)Nc2cccc(OC)c2)c(OC)c1 | -1 | . | . | . | . | .
Cc1ccc(N(CC(O)CN2CCCC2)S(=O)(=O)c2ccc(C)cc2)cc1 (stereo unspecified) | -2 | 1 | -2 | . | 0.9 | 10
O=C(N/N=C\c1ccccc1)c1sccc1-n1cccc1 | 0 | 0.7 | 34 | . | 0.7 | 33
C=CCc1cc(C(=O)N2CCCCC2)ccc1O | -2 | 0.7 | 34 | -5 | 0.1 | 89*
Cc1ccc(-c2cc(-c3ccccc3)c3c(N)c(S(C)(=O)=O)sc3n2)cc1 | 1 | 0.4 | 58* | 2 | 0.7 | 29
C/C(=N\Nc1ccc([N+](=O)[O-])cc1)c1cccc(N)c1 | -2 | 0.6 | 40 | . | 0.1 | 90*
CCn1c(Cn2nnc(-c3ccccc3)n2)nnc1SCc1ccc(Cl)c(Cl)c1 | 0 | 0.6 | 38 | -23 | 0.9 | 15
Cc1nn(-c2ccccc2)c2c1C(c1ccncc1)C(C#N)=C(N)O2 (stereo unspecified) | 0 | 0.3 | 66* | . | 0.4 | 59*
O=c1c(=O)n(O)c2ccccc2n1O | 0 | 1.1 | -14 | -4 | 1.1 | -14
Clc1ccc(CNc2nnnn2-c2ccccc2)c(Cl)c1 | 0 | 0.5 | 53* | . | 0 | 98*
CCn1c(CSc2nc3ccccc3[nH]2)n[nH]c1=S | 0 | 0.7 | 35 | 10 | 0.4 | 56*
CCc1c(C)nc(N)n2c(SCC(=O)N3CCN(c4ccccc4OC)CC3)nnc12 | . | 0.8 | 20 | 20 | 0.7 | 32
O=C(N/N=C/c1ccncc1)C1C2CCCCCCC21 (stereo unspecified) | -1 | . | . | . | . | .
CC(=O)N1N=C(c2ccccc2)CC1c1cn(C)c2ccccc12 (stereo unspecified) | -1 | . | . | . | . | .
CCCOC(=O)C1=C(C)OC23OC(N)=C(C#N)C12C(=O)c1ccccc13 (stereo unspecified) | 1 | . | . | 17 | . | .
CC(C)C1Cc2c(C#N)c(N)sc(=S)c2CO1 (stereo unspecified) | 0 | 0.2 | 84* | 10 | 0.5 | 51*
O=C(CN(CCc1ccccc1)C(=O)CNS(=O)(=O)c1ccccc1)NCC1CCCO1 (stereo unspecified) | -1 | 1.1 | -7 | 9 | 0.9 | 9
CC(C)Oc1ccc(C(=O)Nc2nnc(SCC(=O)N3CCOCC3)s2)cc1 | 0 | . | . | . | . | .
Cn1c(=O)c2c(nc(SCC(=O)NCc3ccc4c(c3)OCO4)n2Cc2ccc(Cl)cc2)n(C)c1=O | -2 | . | . | -21 | . | .
COc1ccc(-n2nc(C(=O)NCC(=O)NCc3ccco3)c3ccccc3c2=O)c(OC)c1 | -3 | 0.3 | 72* | 5 | 1.3 | -28
CC1(C)CC(=O)C2=C(C1)N(c1cccc(Cl)c1)C(=O)NC2(C(F)(F)F)C(F)(F)F | -2 | . | . | . | . | .
O=C(OCn1ncc(Cl)c(Cl)c1=O)c1cccc(C(F)(F)F)c1 | -6 | 1.8 | -80 | . | 0.3 | 66*
SMILES | MRP-1 activ | CYP2C9 activ | CYP2C9 inh | MRP reversal | CYP2C19 activ | CYP2C19 inhib
CN1CCN(Cc2c(O)ccc3c(-c4ccccc4)cc(=O)oc23)CC1 | -3 | 0.8 | 19 | 13 | 0.5 | 54*
CCOC(=O)c1c(C)sc2c1N(C(C)=O)c1cc(Cl)ccc1S2 | -2 | 0.8 | 23 | 13 | 0.4 | 60*
Cc1csc(NC(=O)CSc2nc3ccccc3c3c2CCCC3)n1 | 0 | . | . | . | . | .
COCn1c(-c2cccc(Br)c2)nc2ccccc21 | -3 | 0.3 | 69* | -8 | 0.1 | 86*
CCn1c(COc2ccc(C)cc2)nnc1SCC(=O)C(C)(C)C | 2 | 0.5 | 51* | -1 | 0.5 | 50
CCCNS(=O)(=O)c1cccc(C(=O)NC2CCCc3ccccc32)c1 (stereo unspecified) | -1 | 0.1 | 89* | . | 0.2 | 78*
O=C(Nc1cccc(-c2nnc(-c3ccco3)o2)c1)C(c1ccccc1)c1ccccc1 | 1 | 0 | 98* | -6 | 0.2 | 83*
CC(C)N(Cc1nc(-c2ccc(Cl)cc2)no1)C(=O)CN(C)S(=O)(=O)c1ccc(Cl)cc1 | -4 | 0.1 | 89* | -2 | 0.4 | 62*
COc1cc(NC(=O)NCc2ccncc2)cc(OC)c1OC | -1 | 0.3 | 67* | 7 | 0.4 | 62*
COc1ccc2[nH]c(C)c(CCNc3ccc(C(F)(F)F)cc3[N+](=O)[O-])c2c1 | -2 | . | . | . | . | .
O=C(CCCOc1ccccc1)N1CCCCC1 | -1 | 1 | 3 | 6 | 0.4 | 56*
O=C1c2ccccc2NC(c2cccnc2)N1c1ccccc1F (stereo unspecified) | 0 | . | . | . | . | .
CCn1c(SCc2cccnc2)nc2c1c(=O)n(C)c(=O)n2C | 0 | 0.9 | 12 | 12 | 0.8 | 16
COc1ccc(S(=O)(=O)N2CCCC(C(=O)N3CCOCC3)C2)cc1C (stereo unspecified) | 0 | 2.2* | -116 | -2 | 0.6 | 36
COc1cccc(C2SCC(=O)N2c2ccc(Br)cc2)c1OC (stereo unspecified) | -1 | . | . | . | . | .
Cc1ccc(N=CC2=C(O)CC(c3ccc(Cl)cc3)CC2=O)cc1 (stereo unspecified) | -2 | . | . | . | . | .
C=CCn1c(SCC(=O)Nc2ncc(Cc3cc(Cl)ccc3Cl)s2)nnc1-c1ccncc1 | -2 | 0.8 | 17 | . | 0.4 | 56*
Cc1onc(-c2c(F)cccc2Cl)c1C(=O)OCn1nnc2ccccc2c1=O | -1 | . | . | -11 | . | .
CCOC(=O)c1cnc(SCC(=O)Nc2nc(C)c(C)s2)nc1N | -1 | 0.1 | 91* | 8 | 0.5 | 51*
CCOc1ccc(-c2nc(-c3cccnc3)no2)cc1OCC | -1 | 0.9 | 13 | -11 | 0.4 | 62*
Cc1cc(=O)[nH]c(N/N=C/c2ccc(OC(=O)c3ccco3)cc2)n1 | -1 | . | . | . | . | .
CN(C(=O)c1ccncc1)c1nnc(-c2ccccn2)s1 | 1 | 0 | 99* | 9 | 0.2 | 81*
COc1ccc(C(=O)NCC23C=CC(O2)C2C(=O)N(Cc4ccccc4)C(=O)C23)cc1 (stereo unspecified) | 0 | 0.7 | 34 | 3 | 0.4 | 62*
CN(CC(=O)Nc1cccnc1)S(=O)(=O)c1cc(Cl)ccc1Cl | 0 | 0.5 | 48 | 9 | 0.2 | 80*
COc1cc2c(cc1OC)-c1nc3ccccc3c(=O)n1C(C)(C)C2 | -1 | 0.4 | 56* | -3 | 0.7 | 26
SMILES | MRP-1 activ | CYP2C9 activ | CYP2C9 inh | MRP reversal | CYP2C19 activ | CYP2C19 inhib
CCN1C(=O)/C(=C\c2cccs2)C(C(=O)OC)=C1C | -1 | 0.5 | 51* | 1 | 0.9 | 14
CCOc1cc(/C=N\Nc2nc(Nc3ccccc3)nc(N3CCOCC3)n2)ccc1OC(=O)c1ccco1 | -4 | . | . | . | . | .
Cn1c(=O)c2c(ncn2CC(=O)OCC(=O)Nc2cc(Cl)ccc2Cl)n(C)c1=O | -1 | . | . | . | . | .
CCN(CC)C(c1ccc(C)cc1)c1nnnn1C1CCCCC1 (stereo unspecified) | -1 | 0.2 | 78* | -11 | 0.1 | 95*
CCCOc1ccc2oc(=O)c3c(c2c1)CCCN3C(=O)CN1CCN(c2ncccn2)CC1 | . | 0.3 | 65* | -27 | 0.4 | 63*
CC(NC(=O)C(NC(=O)C1CCCN1C(=O)OC(C)(C)C)C(C)C)C(N)=O (stereo unspecified) | 0 | . | . | 7 | . | .
COc1ccc(/C=N/NC(=O)Cc2cc(OC)c(OC)cc2[N+](=O)[O-])cc1 | 0 | . | . | . | . | .
